PubChem BioAssay (NCATS)
Results filed as inconclusive are left out. The source made the active and inactive calls. Calls come from the whole dose curve; as a rule, active = well fitted curve in the direction sought with a large enough effect; inconclusive = small, poorly fitted or top-dose-only effect, or another doubt; inactive = no such curve, though single readings can be large; an effect the other way counts as inactive or inconclusive.

Key:
CRL-7250 = normal cell line; assay: Cytotoxic Profiling of Annotated Libraries Using Quantitative High-Throughput Screening (AID 1296008); settings: Five cell lines viability, CellTiter-Glo ATP luminescence, 48-72 h; max response: active compounds read low; note: nearly all actives have a fitted effect of over 60% in size; for max response: % is set by controls: 0 for no effect and ±100 for the full control effect
How it was run: (§1)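 Compounds were pin-transferred onto cells and incubated 48 or 72 hr at 37 degree Celsius, 95% humidity. CellTiter-Glo was added, plates sat 10 min at room temperature, then ATP-coupled luminescence was imaged as the viability read-out.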

HaCat [1] = assay: as above; settings: Five cell lines viability, CellTiter-Glo ATP luminescence, 48-72 h; max response: active compounds read low
How it was run: as §1

KB-3-1 = assay: as above; settings: Five cell lines viability, CellTiter-Glo ATP luminescence, 48-72 h; max response: active compounds read low
How it was run: as §1

NIH3T3 [2] = assay: as above; settings: Five cell lines viability, CellTiter-Glo ATP luminescence, 48-72 h; max response: active compounds read low
How it was run: as §1

HACAT [3] = assay: qHTS assay to identify novel small-molecules to repurpose for Merkel cell carcinoma treatment (AID 1296009); settings: MCC and control cell lines, CellTiter-Glo viability, 72 h; at 44.8 µM (top of the series) unless noted; note: nearly all actives have a fitted effect of over 60% in size
How it was run: (§2)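 Cells exposed to NPC (8-point) and MIPE (11-point) compound dilutions for 72 hr at 37 degree celsius; viability read by CellTiter-Glo luminescence, normalized to no-cell and DMSO in-plate controls.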

NIH3T3 [4] = assay: as above; settings: MCC and control cell lines, CellTiter-Glo viability, 72 h; series mostly up to 44.8 µM
How it was run: as §2

C33A = assay: Primary qHTS to identify gynecologic anti-cancer compounds using libraries of approved drugs and bioactive compounds (AID 1345084); settings: Gynecologic cancer cell panel viability, ATPlite luminescence, 48 h; series mostly up to 57.5 µM; note: % is set by controls: 0 for no effect and ±100 for the full control effect; nearly all actives have a fitted effect of over 55% in size
How it was run: (§3)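 Cell viability after 48 h drug treatment, ATPlite luminescence readout; five doses.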

CAOV3 = assay: as above; settings: Gynecologic cancer cell panel viability, ATPlite luminescence, 48 h; series mostly up to 57.5 µM
How it was run: as §3

CASKI = assay: as above; settings: Gynecologic cancer cell panel viability, ATPlite luminescence, 48 h; series mostly up to 57.5 µM
How it was run: as §3

Es-2 = assay: as above; settings: Gynecologic cancer cell panel viability, ATPlite luminescence, 48 h; series mostly up to 57.5 µM
How it was run: as §3

HeLa = assay: as above; settings: Gynecologic cancer cell panel viability, ATPlite luminescence, 48 h; series mostly up to 57.5 µM
How it was run: as §3

Hek293T = assay: as above; settings: Gynecologic cancer cell panel viability, ATPlite luminescence, 48 h, control line for the selectivity index; series mostly up to 57.5 µM
How it was run: as §3

JEG-3 = assay: as above; settings: Gynecologic cancer cell panel viability, ATPlite luminescence, 48 h; series mostly up to 57.5 µM
How it was run: as §3

OV90 = assay: as above; settings: Gynecologic cancer cell panel viability, ATPlite luminescence, 48 h; series mostly up to 57.5 µM
How it was run: as §3

CCN(CC)C(=O)C(c1ccccc1)N1CCN(c2ccc(NC(=O)c3ccccc3-c3cccnc3)cc2F)CC1 (centres undefined)
inactive: max response (CRL-7250) -1.45% | outcome (HaCat [1]) | outcome (KB-3-1) | outcome (NIH3T3 [2]) | outcome (HACAT [3]) | Potency (NIH3T3 [4]) | Potency (C33A) | Potency (CAOV3) | Potency (CASKI) | Potency (Es-2) | Potency (HeLa) | Potency (Hek293T) | Potency (JEG-3) | Potency (OV90)

C/C=C/C=C/C(=O)O[C@@H]1C=C2COC(=O)[C@]2(O)[C@@]2(C)CCCC(C)(C)[C@H]12
inactive: max response (CRL-7250) -1.83% | outcome (HaCat [1]) | max response (KB-3-1) 0.722% | outcome (NIH3T3 [2]) | outcome (HACAT [3]) | Potency (NIH3T3 [4]) | Potency (C33A) | Potency (CAOV3) | Potency (CASKI) | Potency (Es-2) | Potency (HeLa) | Potency (Hek293T) | Potency (JEG-3) | Potency (OV90)

CCC(C)/C=C(C)/C=C/C1=CC2=C(Cl)C(=O)C(C)(OC(C)=O)C(=O)C2(O)C(OC)O1 (centres undefined)
inactive: outcome (CRL-7250) | outcome (HaCat [1]) | outcome (KB-3-1) | outcome (NIH3T3 [2]) | outcome (HACAT [3]) inactive [at 17.4 µM] | Potency (NIH3T3 [4]) | Potency (C33A) | Potency (CAOV3) | Potency (CASKI) | Potency (Es-2) | Potency (HeLa) | Potency (JEG-3) | Potency (OV90)

COc1ccc(CCN(C)CCCOc2nsc(-c3ccccc3)n2)cc1OC
inactive: outcome (CRL-7250) | outcome (HaCat [1]) | max response (KB-3-1) -3.88% | outcome (NIH3T3 [2]) | outcome (HACAT [3]) | Potency (NIH3T3 [4]) | Potency (C33A) | Potency (CAOV3) | Potency (CASKI) | Potency (Es-2) | Potency (HeLa) | Potency (Hek293T) | Potency (JEG-3) | Potency (OV90)

C=C1CC[C@@H]2[C@](C)(CO)[C@H](O)CC[C@@]2(C)[C@@H]1CC(O)C1=CCOC1=O (some centres undefined)
inactive: max response (CRL-7250) -6.08% | outcome (HaCat [1]) | outcome (KB-3-1) | outcome (NIH3T3 [2]) | outcome (HACAT [3]) | Potency (NIH3T3 [4]) | Potency (C33A) | Potency (CAOV3) | Potency (CASKI) | Potency (Es-2) | Potency (HeLa) | Potency (Hek293T) | Potency (JEG-3) | Potency (OV90)

CC1(C)C2CCC(CO[C@@H]3O[C@H](CO[C@@H]4OC[C@](O)(CO)[C@H]4O)[C@@H](O)[C@H](O)[C@H]3O)C1C2 (some centres undefined)
inactive: max response (CRL-7250) 1.81% | outcome (HaCat [1]) | outcome (KB-3-1) | outcome (NIH3T3 [2]) | outcome (HACAT [3]) inactive [at 17.4 µM] | Potency (NIH3T3 [4]) | Potency (C33A) | Potency (CAOV3) | Potency (CASKI) | Potency (Es-2) | Potency (HeLa) | Potency (Hek293T) | Potency (JEG-3) | Potency (OV90)

CC(C)(C)c1ccc2c(c1)CC[C@H]2NC(=O)Nc1cccc2[nH]ncc12
inactive: max response (CRL-7250) -3.64% | outcome (HaCat [1]) | max response (KB-3-1) -1.56% | outcome (NIH3T3 [2]) | outcome (HACAT [3]) | Potency (NIH3T3 [4]) | Potency (C33A) | Potency (CAOV3) | Potency (CASKI) | Potency (Es-2) | Potency (HeLa) | Potency (Hek293T) | Potency (JEG-3) | Potency (OV90)

CC(=O)O[C@@H]1CC[C@@]2(C)C(CC[C@]3(C)C2[C@H](O)C=C2[C@H]4[C@@H](C)[C@H](C)CC[C@]4(C)CC[C@]23C)[C@@]1(C)C(=O)O (some centres undefined)
inactive: max response (CRL-7250) -13.3% | outcome (HaCat [1]) | outcome (KB-3-1) | outcome (NIH3T3 [2]) | outcome (HACAT [3]) inactive [at 17.4 µM] | Potency (NIH3T3 [4]) | Potency (C33A) | Potency (CAOV3) | Potency (CASKI) | Potency (Es-2) | Potency (HeLa) | Potency (Hek293T) | Potency (JEG-3) | Potency (OV90)

CCCN1CCC=C(c2cc(-c3ccc(C)cc3)no2)C1
inactive: outcome (CRL-7250) | outcome (HaCat [1]) | max response (KB-3-1) 9.64% | outcome (NIH3T3 [2]) | outcome (HACAT [3]) | Potency (NIH3T3 [4]) | Potency (C33A) | Potency (CAOV3) | Potency (CASKI) | Potency (Es-2) | Potency (HeLa) | Potency (Hek293T) | Potency (JEG-3) | Potency (OV90)

CC(C)c1c(O)ccc2c1CC[C@H]1C(C)(C)CCC[C@]21C
inactive: outcome (CRL-7250) | outcome (HaCat [1]) | max response (KB-3-1) 7.3% | outcome (NIH3T3 [2]) | outcome (HACAT [3]) | Potency (NIH3T3 [4]) | Potency (C33A) | Potency (CAOV3) | Potency (CASKI) | Potency (Es-2) | Potency (HeLa) | Potency (Hek293T) | Potency (JEG-3) | Potency (OV90)

CC(=O)OCC(=O)[C@@]12O[C@@H]1C[C@H]1[C@@H]3CC=C4C[C@@H](O)CC[C@]4(C)[C@H]3CC[C@@]12C
inactive: max response (CRL-7250) 1.57% | outcome (HaCat [1]) | outcome (KB-3-1) | outcome (NIH3T3 [2]) | outcome (HACAT [3]) | Potency (NIH3T3 [4]) | Potency (C33A) | Potency (CAOV3) | Potency (CASKI) | Potency (Es-2) | Potency (HeLa) | Potency (Hek293T) | Potency (JEG-3) | Potency (OV90)

Cc1[nH]c2ccccc2c1CCNC(=O)c1cccs1
inactive: max response (CRL-7250) -14.1% | outcome (HaCat [1]) | outcome (KB-3-1) | max response (NIH3T3 [2]) 0.258% | outcome (HACAT [3]) | Potency (C33A) | Potency (CAOV3) | Potency (CASKI) | Potency (Es-2) | Potency (HeLa) | Potency (Hek293T) | Potency (JEG-3) | Potency (OV90)

O=C(Nc1ccc(N(Cc2ccsc2)C(=O)Cn2nnc3ccccc32)cc1)C1CC1
inactive: max response (CRL-7250) -5.74% | outcome (HaCat [1]) | max response (KB-3-1) 6.41% | max response (NIH3T3 [2]) 4.89% | outcome (HACAT [3]) | Potency (C33A) | Potency (CAOV3) | Potency (CASKI) | Potency (Es-2) | Potency (HeLa) | Potency (Hek293T) | Potency (JEG-3) | Potency (OV90)

CCC/C=C/C(=O)O[C@H]1CC(C)(C)CC2[C@@]13[C@H](O)C[C@]1(C)[C@@]2(CCC2[C@@]4(C)CC[C@H](O[C@@H]5O[C@H](C(=O)O)[C@@H](O)[C@H](O[C@@H]6O[C@H](CO)[C@H](O)[C@H](O)[C@H]6O[C@@H]6O[C@@H](C)[C@H](O)[C@@H](O)[C@H]6O[C@@H]6OC[C@](O)(CO)[C@H]6O)[C@H]5O[C@@H]5O[C@H](CO)[C@H](O)[C@H](O)[C@H]5O)C(C)(C)C4CC[C@]21C)O[C@H]3O (some centres undefined)
inactive: outcome (CRL-7250) | outcome (HaCat [1]) | outcome (KB-3-1) | max response (NIH3T3 [2]) 3.59% | outcome (HACAT [3]) inactive [at 9.27 µM] | activity change, negative = cytotoxicity (C33A) 1.29% [at 6.55 µM] | activity change, negative = cytotoxicity (CAOV3) -15.9% [at 6.55 µM] | activity change, negative = cytotoxicity (CASKI) -0.213% [at 6.55 µM] | activity change, negative = cytotoxicity (Es-2) 3.48% [at 6.55 µM] | activity change, negative = cytotoxicity (HeLa) 4.5% [at 6.55 µM] | activity change, negative = cytotoxicity (Hek293T) -25.4% [at 6.55 µM] | activity change, negative = cytotoxicity (JEG-3) 15.7% [at 6.55 µM]

COC1C=C(C)C(O)(CO)C2(C)CCCC(C)(C)C12 (centres undefined)
inactive: outcome (CRL-7250) | outcome (HaCat [1]) | max response (KB-3-1) 2.43% | max response (NIH3T3 [2]) -0.263% | outcome (HACAT [3]) | Potency (C33A) | Potency (CAOV3) | Potency (CASKI) | Potency (Es-2) | Potency (HeLa) | Potency (Hek293T) | Potency (JEG-3) | Potency (OV90)
